Experimental data: PubChem BioAssay

Assays:
[1] = NFkB reporter suppression in cystic fibrosis bronchial cells – cell-based, uHTS hits, panel, cytotoxicity readout, dose response (AID 624344); conditions: CF bronchial epithelial cells, PAF-induced NFkB reporter inhibition, with PAF, run 1; at 79 µM (top of the series) unless noted
[2] = as above; conditions: CF bronchial epithelial cells, PAF-induced NFkB reporter inhibition, with PAF, run 2; at 79 µM (top of the series) unless noted

Structure (SMILES) | inhibition [1] | inhibition [2]
CCCCCc1cc(O)c2c(C)cc(=O)oc2c1 | 112% | 99.4%
NS(=O)(=O)c1ccc(CCNc2nn3c(-c4cccc(OC(F)(F)F)c4)cnc3s2)cc1 | 98.6% | 102%
O=C1NC(=S)N/C1=C/c1cccnc1 | 97.5% | 103%
CCN1CCN(Cc2ccc(NC(=O)c3ccc(C)c(NC(=O)c4cccc5[nH]ccc45)c3)cc2C(F)(F)F)CC1 | 84.6% | 77.6%
CC(=O)OCCN1c2ccccc2Sc2cnccc21 | 105% | 109%
CNC(=O)c1ccc(NC(=O)C2CCN(c3ncnc4sc(C)c(C)c34)CC2)cc1 | 85.3% | 72%
COc1ccc2c(c1)c(C(C)=O)c(C)n2-c1ccc(C(C)=O)cc1 | 89.8% | 101%
Cc1ccsc1CN(C)c1ncnc2ccc(-c3ccoc3)cc12 | 91.6% | 93.8%
Cc1ccccc1S(=O)(=O)Cc1ccc(C(=O)N2CCN(c3cccc(C)c3C)CC2)o1 | 103% | 114%
CC(=O)Nc1ccc(NC(=O)COC(=O)c2c3c(nc4ccccc24)CCN(Cc2ccccc2)C3)cc1 | 92.5% | 89.8%
O=S1(=O)CC=C(CSC(=S)NC2CCS(=O)(=O)C2)C1 (stereo unspecified) | 100% | 110%
c1csc(Cc2nn3c(-c4ccncc4)nnc3s2)c1 | 115% | 102%
CC1CCN(CC(CS(=O)(=O)c2ccc([N+](=O)[O-])cc2)N2CCC(C)CC2)CC1 (stereo unspecified) | 101% | 104%
C=C(C)[C@@H]1CC[C@]2(C(=O)O)CC[C@]3(C)[C@H](CC[C@@H]4[C@@]5(C)CC[C@H](O)C(C)(C)[C@@H]5CC[C@]43C)[C@@H]12 | 47.9% | 57.6% [at 19.8 µM]
O=S(=O)(Nc1nc2ccccc2nc1N1CCN(c2ccccc2F)CC1)c1ccc(Cl)cc1 | 96.7% | 111%
COc1cccc(-c2ccc3ncnc(NCc4cccnc4)c3c2)c1 | 103% | 100%
C/C=C/COC(=O)c1[nH]c2c(c1C)C(=O)CC(c1ccco1)C2 (stereo unspecified) | 106% | 92.9%
Nc1nccc(-c2ccc(-n3cnc4ccccc43)cc2)n1 | 101% | 108%
Cc1ccc(NC(=O)/C=C/c2ccco2)nc1 | 95.8% | 99.8%

Structure (SMILES) | inhibition [1] | inhibition [2]
C[C@@H]1CN([C@H](C)CO)C(=O)c2cc(NC(=O)Nc3ccc(C(F)(F)F)cc3)ccc2O[C@H]1CN(C)S(=O)(=O)c1ccc(Cl)cc1 | 86.7% | 92.7%
COCCN1Cc2cccc(C(=O)Nc3cccc(-c4nc5ccccc5[nH]4)c3)c2C1=O | 95.8% | 114%
COc1ccc2c(c1OC)C(=O)N1c3ccccc3C(=O)N(c3ccccc3)C21 (stereo unspecified) | 112% | 102%
CCOC(=O)c1ccc(NC(=O)Nc2nncs2)cc1 | 83.2% | 111%
CCc1cc(SC#N)cc(C)c1NC(=O)CCl | 107% | 99.9%
CCC1(O)CC2CN(CCc3c([nH]c4ccccc34)C(C(=O)OC)(c3cc4c(cc3OC)N(C=O)C3C(O)(C(=O)OC)C(OC(C)=O)C5(CC)C=CCN6CCC43C65)C2)C1 (stereo unspecified) | 107% | 78.2%
C=CCOc1c(OC)cc(/C=N/Nc2cccc(C(=O)O)c2)c(Br)c1Br | 103% | 105%
CC1(Cc2ccc(F)cc2)C(=O)Nc2ccc(-c3cccnc3)cc21 (stereo unspecified) | 98.2% | 108%
COC(=O)C1=C(C(=O)OC)[C@@H]2N(Cc3ccccc3)c3ccccc3[C@@]23C[C@@H](C(=O)OC)N(C(=O)c2ccc(Br)cc2)C3=N1 | 101% | 110%
CC(=O)c1c(O)cc2c3c1OC(C)(C)C1CCC(C)(CC31)O2 (stereo unspecified) | 111% | 99%
CCCN(CC)c1ncnc2[nH]ncc12 | 106% | 108%
CCOC(=O)Cc1nnc2c(Nc3ccc(Cl)cc3)nc3nonc3n12 | 110% | 101%
CCOC(=O)c1c(C)c2c(=O)[nH]cnc2n1-c1ccccc1 | 110% | 104%
COc1cccc(-c2ccc3ncnc(NCc4cc(C)cs4)c3c2)c1 | 106% | 116%
O=C1OC(c2ccccc2)(c2cc(Br)ccc2O)c2ccccc21 (stereo unspecified) | 105% | 116%
COc1ccc(-c2nc(NC(=O)c3ccc(OCC(=O)Nc4ccc(F)cc4)c(OC)c3)sc2C)cc1 | 91.7% | 96.2%
O=C(CCC1COc2ccccc2O1)Nc1ccc(Cl)cn1 (stereo unspecified) | 104% | 112%
COc1ccc2nc(Nc3nc(CSc4nc5ccccc5[nH]4)cc(=O)[nH]3)nc(C)c2c1 | 108% | 102%
CC(=O)Nc1nc(C)c(-c2csc(Nc3cccc(C(C)=O)c3)n2)s1 | 105% | 101%
